Bioassay records deposited in PubChem BioAssay by National Center for Advancing Translational Sciences (NCATS).
MCF10A rereplic – DNA re-replication induction in MCF 10a cells; MCF 10A DNA re-replication, Hoechst nuclear intensity, 48 h; Potency, µM (series often up to 46.1 µM), actives largely listed as activators; hit rate 2.9% among 350,000; AID 624296; note: nearly all actives have a fitted effect of over 50% in size
HT1080-NT tox – kills 2HG-producing HT-1080-NT fibrosarcoma cells; Potency, µM (doses to about 46.1 µM), hits mostly cytotoxic; hit rate 1.6% among 360,000; HT-1080-NT fibrosarcoma viability, CellTiter-Glo ATP luminescence, 48 h;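 note: NT is the 2HG producing partner of a matched IDH1 knockdown line; nearly all actives have a fitted effect of over 55% in size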
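HT-1080-NT fibrosarcoma cells (2HG-overproducing), 750 cells/well in RPMI with 5% FBS, dosed after 2 h and incubated 48 h at 37C. CellTiter-Glo luminescence normalized to DMSO and no-cell wells; concentration-response curves fitted and classed.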
HT1080 IDH1KD tx – toxicity to HT-1080 IDH1 knockdown cells (counter line). hit rate 2% among 360,000. Potency, µM (highest dose often 46.1 µM), usual class: cytotoxic. HT-1080 IDH1 knockdown viability, ATP luminescence, 48 h
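CellTiter-Glo luminescence after 48 h compound exposure at 37 degrees C of IDH1-knockdown HT-1080 cells in 5% FBS RPMI. %Activity scaled between DMSO wells and cell-free media wells, with curves fitted and assigned curve classes.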
SW480 rerep – induces DNA re-replication in SW480 colon adenocarcinoma cells; hit rate 1.8% among 340,000; Potency, µM (highest dose often 46.1 µM), usual class: activators; SW480 DNA re-replication, Hoechst DNA content imaging, 48 h; note: nearly all actives have a fitted effect of over 55% in size
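Cells (250 per well) received 23 nL compound or DMSO by pin tool and were kept 48 hr at 37 C, 5% CO2. Nuclei were then stained with Hoechst for 40 min and scanned for DNA content.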
KB-V1 cytotox – KB-V1 MDR subline cytotoxicity; KB-V1 MDR cells viability, CellTiter-Glo, 72 h; Potency, µM (titrated, usually from 46.1 µM), usual class: cytotoxic; AID 1347076; hit rate 3.4% among 400,000; note: nearly all actives have a fitted effect of over 60% in size
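Cells of the MDR subline KB-V1 are plated, dosed with compound at multiple concentrations, and incubated 72 h at 37 degrees C; CellTiter-Glo is then added and luminescence read after 10 min.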
KB-3-1 tox – KB-3-1 parental cell cytotoxicity | KB-3-1 viability, CellTiter-Glo ATP luminescence, 72 h | Potency, µM (top dose mostly 46.1 µM), usual class: cytotoxic | hit rate 1.4% among 400,000; note: nearly all actives have a fitted effect of over 60% in size
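Viability of parental KB-3-1 cells, measured by CellTiter-Glo luminescence, followed a 72 h incubation at 37 °C with pinned compounds in phenol-red-free DMEM containing 10% FBS.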
Hits are given with their value; [ ] = remark or other dose. This is a sample that favours compounds with a hit; in the whole collection about 7.9% have one here. Calls come from the whole dose curve; as a rule, active = well fitted curve in the direction sought with a large enough effect; inconclusive = small, poorly fitted or top-dose-only effect, or another doubt; inactive = no such curve, though single readings can be large; an effect the other way counts as inactive or inconclusive.

For C[C@H](NC(=O)c1ccco1)C(=O)Nc1nnc(SCc2ccccc2)s1 the results were MCF10A rereplic inconclusive, HT1080-NT tox inactive, HT1080 IDH1KD tx inactive, SW480 rerep inactive, KB-V1 cytotox inactive and KB-3-1 tox inactive.
Screening NC(=O)c1cccc(-c2ccnc3c2CC(C(=O)Nc2cccc(Oc4ccccc4)c2)O3)c1 (stereo not given) returned HT1080-NT tox inconclusive, HT1080 IDH1KD tx 23µM, KB-V1 cytotox inconclusive and KB-3-1 tox inactive.
Screening O=C(NNC(=O)C1CC(=O)N(Cc2ccccc2)C1)c1ccc(Br)cc1 (stereo not given) returned MCF10A rereplic inactive, HT1080-NT tox inactive, HT1080 IDH1KD tx inactive, SW480 rerep inactive, KB-V1 cytotox inactive and KB-3-1 tox inactive.
`CC(/C=N/NC(=O)Cc1cccn1C)=C\c1ccccc1` gave MCF10A rereplic inactive, HT1080-NT tox inactive, HT1080 IDH1KD tx inactive, SW480 rerep inactive, KB-V1 cytotox 16µM and KB-3-1 tox inactive.
`COc1ccc(CCC(=O)OCc2csc(CC(=O)Nc3ccccc3C)n2)cc1` gave MCF10A rereplic inactive, HT1080-NT tox inactive, HT1080 IDH1KD tx inactive, SW480 rerep inactive, KB-V1 cytotox inactive and KB-3-1 tox inactive.
`COc1cc(C2CC(=O)Oc3cc4c(cc32)OCO4)cc(OC)c1OC` (stereo not given) gave MCF10A rereplic inactive, HT1080-NT tox inactive, HT1080 IDH1KD tx inactive, SW480 rerep inactive, KB-V1 cytotox inactive and KB-3-1 tox inactive.
`COC(=O)Cn1c(=NC(=O)c2nc3ccccc3s2)sc2cc(S(N)(=O)=O)ccc21` gave MCF10A rereplic inconclusive, HT1080-NT tox inactive, HT1080 IDH1KD tx inactive, SW480 rerep inactive, KB-V1 cytotox inactive and KB-3-1 tox inconclusive.
`COc1cccc(CN(C)C(=O)c2[nH]c(C)c(C(C)=O)c2C)c1OC` gave MCF10A rereplic inactive, HT1080-NT tox inactive, HT1080 IDH1KD tx inactive, SW480 rerep inactive, KB-V1 cytotox 18.4µM and KB-3-1 tox 7.31µM.
Screening C#CCNC(=O)C[C@@H]1C[C@@]2(C(=O)OCC)CCC=C2N(Cc2ccc(Cl)cc2Cl)C1=O returned HT1080-NT tox inconclusive, HT1080 IDH1KD tx inactive, KB-V1 cytotox inconclusive and KB-3-1 tox inactive.
Screening COc1cccc(CNC(=O)c2ccccc2NC(=O)C2=C(C)OCCS2)c1OC returned MCF10A rereplic inactive, HT1080-NT tox inactive, HT1080 IDH1KD tx inactive, SW480 rerep inactive, KB-V1 cytotox inactive and KB-3-1 tox inactive.
For CC1CCc2cc(F)ccc2N1C(=O)CSc1nnc2c(n1)[nH]c1ccc(F)cc12 (stereo not given) the results were MCF10A rereplic inactive, HT1080-NT tox inactive, HT1080 IDH1KD tx inactive, SW480 rerep inactive, KB-V1 cytotox 20.6µM and KB-3-1 tox inactive.
For CC(C)C[C@@H](COCc1cccc(C(F)(F)F)c1)N1CCN(C(=O)c2ccc(C(F)(F)F)cc2)CCC1=O the results were HT1080-NT tox inconclusive, HT1080 IDH1KD tx inconclusive, KB-V1 cytotox 18µM and KB-3-1 tox inconclusive.
For CCNc1nc(NC(C)(C)C)nc(N2CCCCC2)n1 the results were MCF10A rereplic 18µM, HT1080-NT tox inactive, HT1080 IDH1KD tx inactive, SW480 rerep 15µM, KB-V1 cytotox inactive and KB-3-1 tox inconclusive.
CC(C)[C@@H]1CC2=C(C(=O)OC(C)(C)O2)[C@H](CCc2ccccc2)O1 was read as HT1080-NT tox inactive, HT1080 IDH1KD tx 16µM, KB-V1 cytotox inactive and KB-3-1 tox inactive.
Screening COc1cccc(NS(=O)(=O)c2ccc(-c3cc(C)no3)s2)c1 returned KB-V1 cytotox inactive and KB-3-1 tox inactive.
For Cc1ccccc1OCc1nc(-c2ccc(NC(=O)c3ccco3)cc2)no1 the results were MCF10A rereplic inconclusive, HT1080-NT tox inactive, HT1080 IDH1KD tx inactive, SW480 rerep inactive, KB-V1 cytotox inactive and KB-3-1 tox inactive.
`Cc1cccc(-c2ccc3[nH]c4c(c3c2)CCN2C[C@@H]([C@H](C)O)[C@@H](N(C)C(=O)Nc3ccc(F)cc3)C[C@@H]42)c1` gave HT1080-NT tox 21µM, HT1080 IDH1KD tx inconclusive, KB-V1 cytotox inactive and KB-3-1 tox inconclusive.
For O=C(O)c1ccccc1C(=O)Nc1cccc([N+](=O)[O-])c1 the results were MCF10A rereplic inactive, HT1080-NT tox inactive, HT1080 IDH1KD tx inactive, SW480 rerep inactive, KB-V1 cytotox inactive and KB-3-1 tox inactive.
`CC(C)(C)OC(=O)N(CCc1ccccc1)Cc1ccccc1OCc1cccc(NC(=O)/C=C/c2ccccc2)c1` gave MCF10A rereplic inactive, HT1080-NT tox inactive, HT1080 IDH1KD tx inactive, SW480 rerep inactive, KB-V1 cytotox inactive and KB-3-1 tox inactive.
CC(C)(C)C(=O)Cn1c(=N)n(Cc2ccccc2Cl)c2ccccc21 was read as MCF10A rereplic inactive, HT1080-NT tox inactive, HT1080 IDH1KD tx inactive, SW480 rerep inconclusive, KB-V1 cytotox inactive and KB-3-1 tox inconclusive.
`CC1(C(=O)NCc2ccccc2)CCC(=O)N1CCc1c[nH]c2ccccc12` (stereo not given) gave HT1080-NT tox inactive, HT1080 IDH1KD tx inactive, KB-V1 cytotox inactive and KB-3-1 tox inactive.
For CCC(c1nnc(SCC(=O)Nc2nnc(-c3ccccc3)o2)n1Cc1ccccc1)N(C)C (stereo not given) the results were MCF10A rereplic inactive, HT1080-NT tox inactive, HT1080 IDH1KD tx inactive, SW480 rerep inactive, KB-V1 cytotox 23.1µM and KB-3-1 tox inactive.
`COc1ccc(-c2csc3nc(C)nc(N4CCCCC4)c23)cc1OC` gave MCF10A rereplic inconclusive, HT1080-NT tox 16.4µM, HT1080 IDH1KD tx inconclusive, SW480 rerep inconclusive, KB-V1 cytotox inconclusive and KB-3-1 tox inconclusive.
`c1ccc2sc(C3CCN(Cc4nnnn4Cc4ccc5c(c4)OCO5)CC3)nc2c1` gave MCF10A rereplic inconclusive, HT1080-NT tox inactive, HT1080 IDH1KD tx inactive, SW480 rerep inactive, KB-V1 cytotox 16µM and KB-3-1 tox 23µM.
`Cc1ccc(S(=O)(=O)N2CCOCC2)cc1NC(=O)CSc1nc2ccccc2c(=O)n1Cc1ccccc1` gave MCF10A rereplic inactive, HT1080-NT tox inactive, HT1080 IDH1KD tx inactive, SW480 rerep inactive, KB-V1 cytotox 8.2µM and KB-3-1 tox inactive.
C[C@@H]1CN([C@@H](C)CO)C(=O)c2cc(N(C)C)ccc2O[C@@H]1CN(C)S(C)(=O)=O was read as MCF10A rereplic inactive, HT1080-NT tox inactive, HT1080 IDH1KD tx inactive, SW480 rerep inactive, KB-V1 cytotox inactive and KB-3-1 tox inactive.
For O=C(N/N=C/c1ccc(-c2ccc([N+](=O)[O-])cc2)o1)[C@H]1C[C@@H]1c1ccccc1 the results were MCF10A rereplic 23.1µM, HT1080-NT tox inactive, HT1080 IDH1KD tx inactive, SW480 rerep 8.2µM, KB-V1 cytotox inactive and KB-3-1 tox inactive.
For CCCCN1C=C(C(=O)OC)C(c2ccccc2Cl)C(C(=O)OC)=C1 the results were MCF10A rereplic 7.3µM, HT1080-NT tox inactive, HT1080 IDH1KD tx inactive, SW480 rerep inconclusive, KB-V1 cytotox inactive and KB-3-1 tox inactive.
`O=C1c2ccccc2NC(c2ccc(Br)s2)N1O` (stereo not given) gave MCF10A rereplic 23.1µM, HT1080-NT tox inconclusive, HT1080 IDH1KD tx inconclusive, SW480 rerep inactive, KB-V1 cytotox inconclusive and KB-3-1 tox inconclusive.
For COc1ccc(C(=O)N2CCCC(C)(C(=O)NS(=O)(=O)C3CC3)C2)cc1 (stereo not given) the results were HT1080-NT tox inactive, HT1080 IDH1KD tx inactive, KB-V1 cytotox inactive and KB-3-1 tox inactive.
`CCOC(=O)c1c(NC(=O)CSc2nnc(C)s2)sc2c1CCC(CC)C2` (stereo not given) gave MCF10A rereplic inactive, HT1080-NT tox inactive, HT1080 IDH1KD tx inactive, SW480 rerep inconclusive, KB-V1 cytotox 5.8µM and KB-3-1 tox inactive.
